Inconclusive results are not listed. Active and inactive are the calls of the source. Unless noted, the call rests on the fitted dose curve; in most records, active means well fitted curve in the direction sought with a large enough effect; inconclusive means small, poorly fitted or top-dose-only effect, or another doubt; inactive means no such curve, though single readings can be large; an effect the other way counts as inactive or inconclusive.
Experiments:
[1] = AP1 Signaling Pathway (AID 357; active means well fitted curve in either direction with a large enough effect, not every such curve was filed as active;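 further: ME-180 reporter cells stimulated with EGF at its EC50 level; on the % scale 0 is the no-effect control and ±100 the full control effect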); conditions: ME-180 AP-1-bla reporter, EGF-induced, beta-lactamase ratio, 5 h; at 17.2 µM (top of the series) unless noted
In short: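 A ratiometric CCF4 readout (405 nm excitation; 460 and 530 nm emission) quantified AP-1-driven beta-lactamase in ME-180 cells after 5 h with compound and EC50 EGF; AC50 values were derived for activators and inhibitors.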

[2] = NFAT Signaling Pathway (AID 444; active means well fitted curve in either direction with a large enough effect, not every such curve was filed as active;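 further: carbachol stimulus at about its EC50 of 1 µM final; on the % scale 0 is the no-effect control and ±100 the full control effect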); conditions: Jurkat NFAT-bla M1, carbachol, beta-lactamase ratio, 5 h; at 17.2 µM (top of the series) unless noted
In short: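 Read-out: CCF4 FRET ratio (460 nm/530 nm) after 1 h RT dye loading, used for %activity and AC50 from titration series. Cells: Jurkat NFAT-β-lactamase/M1 line, treated with compound plus 1 uM carbachol for 5 h, 37 °C.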

[3] = Stat Signaling Pathway (AID 446; active means well fitted curve in either direction with a large enough effect, not every such curve was filed as active;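 further: ME-180 cervical cancer cells given 40 pM IL-6 alongside compound; SIE-controlled beta-lactamase reporter measured as 460/530 nm FRET emission ratio; on the % scale 0 is the no-effect control and ±100 the full control effect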)
In short: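 Reporter line: ME-180 cervical carcinoma, SIE-beta-lactamase. Treatment: compound with 40 pM IL-6, 5 hrs, 37 C, in low-serum OPTI-MEM with 10 mM HEPES pH 7.3. Detection: 460/530 nm fluorescence.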

[4] = target: Glucocorticoid receptor (Homo sapiens) (UniProt P04150); assay: GR-GFP Redistribution (AID 450;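 active means compounds whose dose series gives a full or clear partial fitted curve of increased nuclear translocation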; further: potency means the concentration at half of the fitted maximal effect); conditions: U2OS GR-GFP nuclear translocation, laser cytometry, 2 h
Chain of Glucocorticoid receptor (Homo sapiens) (P04150 whole entry, looked up, the tested form may be a part): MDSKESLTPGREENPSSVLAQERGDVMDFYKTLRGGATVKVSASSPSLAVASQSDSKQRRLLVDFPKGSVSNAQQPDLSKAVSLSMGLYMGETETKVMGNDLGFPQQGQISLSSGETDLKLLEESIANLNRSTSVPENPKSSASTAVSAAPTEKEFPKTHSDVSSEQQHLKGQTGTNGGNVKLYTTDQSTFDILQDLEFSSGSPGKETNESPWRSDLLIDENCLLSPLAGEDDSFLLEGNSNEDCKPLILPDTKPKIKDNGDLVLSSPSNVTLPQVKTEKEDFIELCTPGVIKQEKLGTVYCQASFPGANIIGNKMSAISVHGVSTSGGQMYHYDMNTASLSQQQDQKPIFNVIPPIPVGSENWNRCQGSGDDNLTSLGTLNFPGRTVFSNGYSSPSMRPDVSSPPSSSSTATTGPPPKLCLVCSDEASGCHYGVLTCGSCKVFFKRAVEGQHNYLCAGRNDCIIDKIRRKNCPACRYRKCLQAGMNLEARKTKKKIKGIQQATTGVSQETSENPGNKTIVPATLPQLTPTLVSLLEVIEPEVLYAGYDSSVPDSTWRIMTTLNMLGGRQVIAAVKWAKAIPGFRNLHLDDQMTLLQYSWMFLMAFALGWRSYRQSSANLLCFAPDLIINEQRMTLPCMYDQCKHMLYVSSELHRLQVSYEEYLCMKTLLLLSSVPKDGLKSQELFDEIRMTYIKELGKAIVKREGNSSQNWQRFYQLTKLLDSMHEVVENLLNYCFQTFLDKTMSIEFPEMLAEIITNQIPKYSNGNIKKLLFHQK

[5] = target: Glucocorticoid receptor (Homo sapiens) (UniProt P04150); assay: GR-EFC Redistribution (AID 451; calls by dose curve; further: potency means the concentration at half of the fitted maximal effect); conditions: CHO-K1 GR-EFC translocation, beta-gal luminescence, 2 h
In short: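 Translocation of GR-ED fusion to nuclear EA restores b-gal, read by luminescence after 1 h room-temperature detection. Engineered CHO-K1 biosensor cells, 1,000/well, exposed 2 h at 37 C to titrations up to 46 uM final.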

[6] = target: Mitogen-activated protein kinase 10 (Mus musculus) (UniProt Q61831); assay: JNK3 AlphaScreen Assay (AID 530; active means well fitted curve in either direction with a large enough effect, not every such curve was filed as active;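 further: kinase came from lysate of stimulated human HepG2 cells; signal reports phosphorylation of biotinylated GST-cJun 1-79 at Ser73 with 10 µM ATP; on the % scale 0 is the no-effect control and ±100 the full control effect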)
In short: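 Room-temperature AlphaScreen kinase assay; pre-activated HepG2 lysate as JNK3 source, biotin-GST-cJun(1-79) substrate, 10 uM ATP, compound 15 min preincubation.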

[7] = target: 3',5'-cyclic-AMP phosphodiesterase 4B (Homo sapiens) (UniProt Q07343); assay: qHTS Assay for Inhibitors of PDE-IV (AID 607; active means well fitted activation curve with a large enough effect in the main read-out, with a control signal flat, not every such curve was filed as active; further: % of control where 0% means no effect)
Chain of 3',5'-cyclic-AMP phosphodiesterase 4B (Homo sapiens) (Q07343 whole entry, looked up): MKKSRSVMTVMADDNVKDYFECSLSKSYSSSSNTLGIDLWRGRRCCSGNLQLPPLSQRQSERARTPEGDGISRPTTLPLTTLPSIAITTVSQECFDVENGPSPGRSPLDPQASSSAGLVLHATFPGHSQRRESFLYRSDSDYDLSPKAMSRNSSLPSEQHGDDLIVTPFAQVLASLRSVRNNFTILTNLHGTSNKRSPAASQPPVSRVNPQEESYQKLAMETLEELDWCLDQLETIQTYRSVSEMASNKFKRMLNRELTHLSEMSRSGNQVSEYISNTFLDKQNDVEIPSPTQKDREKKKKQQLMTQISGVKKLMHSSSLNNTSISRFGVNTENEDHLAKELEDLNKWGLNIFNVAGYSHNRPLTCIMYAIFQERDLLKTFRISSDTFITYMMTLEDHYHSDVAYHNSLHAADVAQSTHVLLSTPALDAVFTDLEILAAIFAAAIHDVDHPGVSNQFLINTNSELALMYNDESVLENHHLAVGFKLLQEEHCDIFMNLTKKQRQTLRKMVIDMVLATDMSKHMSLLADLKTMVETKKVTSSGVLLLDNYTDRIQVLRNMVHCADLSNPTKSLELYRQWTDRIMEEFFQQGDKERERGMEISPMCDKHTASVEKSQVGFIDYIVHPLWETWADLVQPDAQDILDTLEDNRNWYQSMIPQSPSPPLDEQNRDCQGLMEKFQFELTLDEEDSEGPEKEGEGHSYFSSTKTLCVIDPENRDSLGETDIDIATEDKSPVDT
In short: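 Cell-based read-out of cAMP via a modified cyclic nucleotide-gated channel and membrane potential dye (535/590 nm) in HEK293 cells expressing PDE4 endogenously. Compounds tested up to 22.9 uM final; 100 uM RO 20-1724 reference.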

[8] = target: ATP-dependent 6-phosphofructokinase (Trypanosoma brucei brucei) (UniProt O15648); assay: qHTS Assay to Find Inhibitors of T. brucei phosphofructokinase: hit validation (AID 492961)
Chain of ATP-dependent 6-phosphofructokinase (Trypanosoma brucei brucei) (O15648 whole entry, looked up): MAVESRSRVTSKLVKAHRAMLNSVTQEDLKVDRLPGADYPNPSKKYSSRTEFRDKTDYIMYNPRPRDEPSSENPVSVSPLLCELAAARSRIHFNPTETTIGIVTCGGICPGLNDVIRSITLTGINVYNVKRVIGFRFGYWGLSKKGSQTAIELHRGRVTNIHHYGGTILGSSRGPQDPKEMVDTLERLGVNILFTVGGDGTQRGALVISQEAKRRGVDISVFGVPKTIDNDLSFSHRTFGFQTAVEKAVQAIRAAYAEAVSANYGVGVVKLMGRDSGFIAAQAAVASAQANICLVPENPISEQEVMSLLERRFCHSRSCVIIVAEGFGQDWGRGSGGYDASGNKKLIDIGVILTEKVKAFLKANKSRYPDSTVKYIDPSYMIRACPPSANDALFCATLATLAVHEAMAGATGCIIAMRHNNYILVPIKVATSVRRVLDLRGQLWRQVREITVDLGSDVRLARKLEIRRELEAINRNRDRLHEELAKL
In short: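 Measures ADP output of PFK (1.25 nM) at 0.1 mM ATP, 0.5 mM F6P, pH 8.0 TEA buffer with 5 mM MgCl2. No-enzyme wells define full inhibition; uninhibited enzyme wells define zero.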

[9] = target: Luciferin 4-monooxygenase (Photinus pyralis) (UniProt P08659); assay: Biochemical firefly luciferase enzyme assay for NPC (AID 624030);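 further: purified P. pyralis luciferase at 10 nM with luciferin and ATP substrate; 0% = DMSO and -100% = full luciferase inhibition by PTC124 control; nearly all actives have a fitted effect of over 70% in size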
Chain of Luciferin 4-monooxygenase (Photinus pyralis) (P08659 whole entry, looked up): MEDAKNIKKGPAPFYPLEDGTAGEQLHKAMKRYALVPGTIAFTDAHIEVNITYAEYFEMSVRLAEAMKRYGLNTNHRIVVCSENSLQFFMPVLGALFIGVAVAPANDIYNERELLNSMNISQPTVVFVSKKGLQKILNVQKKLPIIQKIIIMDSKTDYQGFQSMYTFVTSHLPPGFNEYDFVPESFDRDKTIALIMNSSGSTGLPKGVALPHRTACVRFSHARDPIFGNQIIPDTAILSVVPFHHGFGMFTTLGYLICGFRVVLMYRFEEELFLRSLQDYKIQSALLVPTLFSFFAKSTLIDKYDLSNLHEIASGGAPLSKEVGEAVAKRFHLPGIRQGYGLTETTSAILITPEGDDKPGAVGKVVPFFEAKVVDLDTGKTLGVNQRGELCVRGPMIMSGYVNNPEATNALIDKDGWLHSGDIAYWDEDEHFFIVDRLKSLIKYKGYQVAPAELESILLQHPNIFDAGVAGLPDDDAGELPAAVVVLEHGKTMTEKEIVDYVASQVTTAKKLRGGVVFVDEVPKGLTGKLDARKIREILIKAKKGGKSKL
In short: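 Direct inhibition of firefly luciferase enzyme (10 nM final, 50 mM Tris Acetate) assessed by luminescence within 5 minutes. Percent activity scaled between DMSO and PTC124 positive control, with concentration-effect curves classified by fit quality and response.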

[10] = S16 Schwann cell viability assay (CellTiter-Glo assay) (AID 624031);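 further: cellular ATP luminescence as a viability measure; plate controls were DMSO-treated cells for no effect and cell-free wells for full effect; nearly all actives have a fitted effect of over 70% in size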
In short: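 Luminescent ATP read-out (CellTiter-Glo) after 24 h compound exposure of native S16 rat Schwann cells at 37 °C. Signals were normalized between cell-free wells and DMSO-treated cells, set as 0% activity.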

[11] = S16 Schwann cell PMP22 intronic element firefly luciferase assay (AID 624032);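 further: plate controls were DMSO for no effect and PTC124 positive control mean for full effect; nearly all actives have a fitted effect of over 30% in size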
In short: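 Luciferase reporter of PMP22 intronic-element expression in stably transfected S16 rat Schwann cells, read by ONE-Glo luminescence after 24 h compound exposure at 37 C. Activity scaled between DMSO (0%) and positive-control PTC124; concentration-effect curves quality-classified.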

[12] = qHTS profiling for inhibitors of Plasmodium falciparum proliferation (AID 504749); further: nearly all actives have a fitted effect of over 60% in size; further: potency means the concentration at half of the fitted maximal effect;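 on activity, negative = inhibition: 0% = DMSO vehicle and full inhibition = artemisinin control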; conditions: P. falciparum in erythrocytes, SYBR Green DNA, 72 h, at 12.8 µM (top of the series)
In short: (§1)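 Three-day growth assay of blood-stage parasites in erythrocytes (0.3% parasitemia, 2.5% hematocrit) at 37 C, 5% CO2, quantified by SYBR Green DNA staining after overnight detergent lysis.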

3D7 = assay: as above; conditions: P. falciparum in erythrocytes, SYBR Green DNA, 72 h; series mostly up to 28.7 µM
In short: as §1

AA1029 = assay: as above; conditions: P. falciparum in erythrocytes, SYBR Green DNA, 72 h; series mostly up to 28.7 µM
In short: as §1

AS120 = assay: as above; conditions: P. falciparum in erythrocytes, SYBR Green DNA, 72 h; series mostly up to 28.7 µM
In short: as §1

ATS189 = assay: as above; conditions: P. falciparum in erythrocytes, SYBR Green DNA, 72 h; series mostly up to 28.7 µM
In short: as §1

C2A = assay: as above; conditions: P. falciparum in erythrocytes, SYBR Green DNA, 72 h; series mostly up to 28.7 µM
In short: as §1

CP185 = assay: as above; conditions: P. falciparum in erythrocytes, SYBR Green DNA, 72 h; series mostly up to 28.7 µM
In short: as §1

CP191 = assay: as above; conditions: P. falciparum in erythrocytes, SYBR Green DNA, 72 h; series mostly up to 28.7 µM
In short: as §1

CP194 = assay: as above; conditions: P. falciparum in erythrocytes, SYBR Green DNA, 72 h; series mostly up to 28.7 µM
In short: as §1

CP201 = assay: as above; conditions: P. falciparum in erythrocytes, SYBR Green DNA, 72 h; series mostly up to 28.7 µM
In short: as §1

CP203 = assay: as above; conditions: P. falciparum in erythrocytes, SYBR Green DNA, 72 h; series mostly up to 28.7 µM
In short: as §1

CP211 = assay: as above; conditions: P. falciparum in erythrocytes, SYBR Green DNA, 72 h; series mostly up to 28.7 µM
In short: as §1

CP215 = assay: as above; conditions: P. falciparum in erythrocytes, SYBR Green DNA, 72 h; series mostly up to 28.7 µM
In short: as §1

CP217 = assay: as above; conditions: P. falciparum in erythrocytes, SYBR Green DNA, 72 h; series mostly up to 28.7 µM
In short: as §1

CP238 = assay: as above; conditions: P. falciparum in erythrocytes, SYBR Green DNA, 72 h; series mostly up to 28.7 µM
In short: as §1

CP247 = assay: as above; conditions: P. falciparum in erythrocytes, SYBR Green DNA, 72 h; series mostly up to 28.7 µM
In short: as §1

CP250 = assay: as above; conditions: P. falciparum in erythrocytes, SYBR Green DNA, 72 h; series mostly up to 28.7 µM
In short: as §1

CP252 = assay: as above; conditions: P. falciparum in erythrocytes, SYBR Green DNA, 72 h; series mostly up to 28.7 µM
In short: as §1

CP256 = assay: as above; conditions: P. falciparum in erythrocytes, SYBR Green DNA, 72 h; series mostly up to 28.7 µM
In short: as §1

CP262 = assay: as above; conditions: P. falciparum in erythrocytes, SYBR Green DNA, 72 h; series mostly up to 28.7 µM
In short: as §1

CP265 = assay: as above; conditions: P. falciparum in erythrocytes, SYBR Green DNA, 72 h; series mostly up to 28.7 µM
In short: as §1

CP266 = assay: as above; conditions: P. falciparum in erythrocytes, SYBR Green DNA, 72 h; series mostly up to 28.7 µM
In short: as §1

CP268 = assay: as above; conditions: P. falciparum in erythrocytes, SYBR Green DNA, 72 h; series mostly up to 28.7 µM
In short: as §1

CP269 = assay: as above; conditions: P. falciparum in erythrocytes, SYBR Green DNA, 72 h; series mostly up to 28.7 µM
In short: as §1

CP297 = assay: as above; conditions: P. falciparum in erythrocytes, SYBR Green DNA, 72 h; series mostly up to 28.7 µM
In short: as §1

CP305 = assay: as above; conditions: P. falciparum in erythrocytes, SYBR Green DNA, 72 h; series mostly up to 28.7 µM
In short: as §1

CP315 = assay: as above; conditions: P. falciparum in erythrocytes, SYBR Green DNA, 72 h; series mostly up to 28.7 µM
In short: as §1

CP325 = assay: as above; conditions: P. falciparum in erythrocytes, SYBR Green DNA, 72 h; series mostly up to 28.7 µM
In short: as §1

CP329 = assay: as above; conditions: P. falciparum in erythrocytes, SYBR Green DNA, 72 h; series mostly up to 28.7 µM
In short: as §1

DIV17 = assay: as above; conditions: P. falciparum in erythrocytes, SYBR Green DNA, 72 h; series mostly up to 28.7 µM
In short: as §1

DIV30 = assay: as above; conditions: P. falciparum in erythrocytes, SYBR Green DNA, 72 h; series mostly up to 28.7 µM
In short: as §1

Dd2 = assay: as above; conditions: P. falciparum in erythrocytes, SYBR Green DNA, 72 h; series mostly up to 28.7 µM
In short: as §1

ECU = assay: as above; conditions: P. falciparum in erythrocytes, SYBR Green DNA, 72 h; series mostly up to 28.7 µM
In short: as §1

FAB9 = assay: as above; conditions: P. falciparum in erythrocytes, SYBR Green DNA, 72 h; series mostly up to 28.7 µM
In short: as §1

JCK = assay: as above; conditions: P. falciparum in erythrocytes, SYBR Green DNA, 72 h; series mostly up to 28.7 µM
In short: as §1

N140 = assay: as above; conditions: P. falciparum in erythrocytes, SYBR Green DNA, 72 h; series mostly up to 28.7 µM
In short: as §1

P94_40 = assay: as above; conditions: P. falciparum in erythrocytes, SYBR Green DNA, 72 h; series mostly up to 28.7 µM
In short: as §1

PC15 = assay: as above; conditions: P. falciparum in erythrocytes, SYBR Green DNA, 72 h; series mostly up to 28.7 µM
In short: as §1

PC26 = assay: as above; conditions: P. falciparum in erythrocytes, SYBR Green DNA, 72 h; series mostly up to 28.7 µM
In short: as §1

PC49 = assay: as above; conditions: P. falciparum in erythrocytes, SYBR Green DNA, 72 h; series mostly up to 28.7 µM
In short: as §1

SC27B = assay: as above; conditions: P. falciparum in erythrocytes, SYBR Green DNA, 72 h; series mostly up to 28.7 µM
In short: as §1

TAB113 = assay: as above; conditions: P. falciparum in erythrocytes, SYBR Green DNA, 72 h; series mostly up to 28.7 µM
In short: as §1

CN(C)[C@H]1C(=O)C(C(N)=O)=C(O)[C@]2(O)C(=O)C3=C(O)c4c(O)cccc4[C@@](C)(O)[C@H]3C[C@@H]12
inactive: activity change, negative = inhibition [1] 11.4% | activity change, negative = inhibition [2] -2.46% | outcome [3] | Potency [4] > 20.6 µM | Potency [5] > 20.6 µM | outcome [6] | outcome [7] | outcome [8] | Potency [9] | Potency [10] | Potency [11] | activity, negative = inhibition ([12]; parasite line A) -27.8% | activity, negative = inhibition ([12]; parasite line B) -27.1% | Potency (3D7) | Potency (AA1029) | Potency (AS120) | Potency (ATS189) | Potency (C2A) | Potency (CP185) | Potency (CP191) | Potency (CP194) | Potency (CP201) | Potency (CP203) | Potency (CP211) | Potency (CP215) | Potency (CP217) | Potency (CP238) | Potency (CP247) | Potency (CP250) | Potency (CP252) | Potency (CP256) | Potency (CP262) | Potency (CP265) | Potency (CP266) | Potency (CP268) | Potency (CP269) | Potency (CP297) | Potency (CP305) | Potency (CP315) | Potency (CP325) | Potency (CP329) | Potency (DIV17) | Potency (DIV30) | Potency (ECU) | Potency (FAB9) | Potency (JCK) | Potency (N140) | Potency (P94_40) | Potency (PC15) | Potency (PC26) | Potency (PC49) | Potency (SC27B) | Potency (TAB113)
active: Potency (Dd2) 1.78 µM

Reference: PubChem BioAssay (NCATS)
